Source: article PMC10812921, “Transcriptional Coactivator BOB1 (OBF1, OCA-B) Modulates the Specificity of DNA Recognition by the POU-Domain Factors OCT1 and OCT2 in a Monomeric Configuration”

Experiments:
POU1 (OCT1 POU domain) = POU1 (OCT1 POU domain) (human, UniProt P14859 260-458); test: EMSA-SELEX-seq; no BOB1; 20 mM Tris-HCl pH 7.6, 140 mM NaCl, 10% glycerol, 0.5 mM EDTA, 0.05% Triton X-100, 0.1 mg/mL BSA, 0.1 mg/mL poly(dI-dC), 5 mM DTT, room temperature, 20 min; high values mean tight binding; conditions: protein: recombinant; dsDNA, one strand shown
Summary of the method: (§1)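 A double-stranded random 35-nt library (300 ng, PCR-amplified) was incubated with 30 ng tagged POU-domain protein, with or without 28 ng coactivator protein, in 20 μL Tris–HCl pH 7.6 binding buffer for 20 min at RT. The proteins had been expressed in E. coli BL21, purified under denaturing conditions and renatured. Complex bands from native 6% PAGE were eluted and PCR-amplified over four rounds, then sequenced on Illumina. For binding preference, the percentage of sequenced 8-mers matching a motif pattern was calculated.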

POU2 (OCT2 POU domain) = target: T1, POU2 (OCT2 POU domain) (human, UniProt P09086 175-386); test: as above; conditions: protein: recombinant; dsDNA, one strand shown
T1 sequence: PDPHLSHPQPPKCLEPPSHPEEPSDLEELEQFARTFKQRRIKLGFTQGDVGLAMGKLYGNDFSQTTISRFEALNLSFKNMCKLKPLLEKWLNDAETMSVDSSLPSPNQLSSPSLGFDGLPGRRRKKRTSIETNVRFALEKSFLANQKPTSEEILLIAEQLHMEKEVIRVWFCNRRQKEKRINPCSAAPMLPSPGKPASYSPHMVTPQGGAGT
Summary of the method: as §1

[1] = target: POU1 (OCT1 POU domain);BOB1 (OBF1, OCA-B) (human;human, UniProt P14859;Q16633 260-458;1-256, |); test: EMSA-SELEX-seq; with BOB1 (ternary complex band); 20 mM Tris-HCl pH 7.6, 140 mM NaCl, 10% glycerol, 0.5 mM EDTA, 0.05% Triton X-100, 0.1 mg/mL BSA, 0.1 mg/mL poly(dI-dC), 5 mM DTT, room temperature, 20 min; high values mean tight binding; conditions: protein: recombinant;recombinant; copies: 1;1; dsDNA, one strand shown
Summary of the method: as §1

[2] = target: T2, POU2 (OCT2 POU domain);BOB1 (OBF1, OCA-B) (human;human, UniProt P09086;Q16633 175-386;1-256, |); test: as above; conditions: protein: recombinant;recombinant; copies: 1;1; dsDNA, one strand shown
T2 sequence 1: T1 sequence
T2 sequence 2: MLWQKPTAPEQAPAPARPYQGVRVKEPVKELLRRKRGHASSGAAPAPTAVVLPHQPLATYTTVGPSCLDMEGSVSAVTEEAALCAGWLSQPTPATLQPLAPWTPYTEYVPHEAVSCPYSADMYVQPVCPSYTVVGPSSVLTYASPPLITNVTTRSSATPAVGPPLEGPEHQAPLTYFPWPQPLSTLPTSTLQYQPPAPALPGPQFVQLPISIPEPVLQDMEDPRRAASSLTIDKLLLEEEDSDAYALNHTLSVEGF
Summary of the method: as §1

Chain of POU1 (OCT1 POU domain) (P14859 260-458): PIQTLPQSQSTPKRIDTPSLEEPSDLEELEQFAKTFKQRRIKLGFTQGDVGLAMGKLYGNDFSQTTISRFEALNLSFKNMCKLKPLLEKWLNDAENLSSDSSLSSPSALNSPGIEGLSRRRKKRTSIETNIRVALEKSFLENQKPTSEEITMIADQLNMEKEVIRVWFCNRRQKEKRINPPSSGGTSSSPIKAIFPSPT

Sequence	binding signal (POU1 (OCT1 POU domain))	binding signal (POU2 (OCT2 POU domain))	binding signal [1]	binding signal [2]
ACACTAAC	0.0137 % of ANNNNAAN 8-mers	0.0132 % of ANNNNAAN 8-mers	0.0117 % of ANNNNAAN 8-mers	0.014 % of ANNNNAAN 8-mers
AGATAAAA	0.0542 % of ANNNNAAN 8-mers	0.057 % of ANNNNAAN 8-mers	0.0597 % of ANNNNAAN 8-mers	0.0462 % of ANNNNAAN 8-mers
AACCAAAG	0.0336 % of ANNNNAAN 8-mers	0.038 % of ANNNNAAN 8-mers	0.0539 % of ANNNNAAN 8-mers	0.0231 % of ANNNNAAN 8-mers
AATTCAAA	0.373 % of ANNNNAAN 8-mers	0.292 % of ANNNNAAN 8-mers	0.438 % of ANNNNAAN 8-mers	0.4 % of ANNNNAAN 8-mers
AAAACAAG	0.0641 % of ANNNNAAN 8-mers	0.0432 % of ANNNNAAN 8-mers	0.087 % of ANNNNAAN 8-mers	0.0751 % of ANNNNAAN 8-mers
ACCGCAAT	0.0164 % of ANNNNAAN 8-mers	0.019 % of ANNNNAAN 8-mers	0.0199 % of ANNNNAAN 8-mers	0.0264 % of ANNNNAAN 8-mers
AAAGCAAA	0.106 % of ANNNNAAN 8-mers	0.0754 % of ANNNNAAN 8-mers	0.179 % of ANNNNAAN 8-mers	0.0908 % of ANNNNAAN 8-mers
AGCTCAAA	0.0252 % of ANNNNAAN 8-mers	0.0213 % of ANNNNAAN 8-mers	0.0242 % of ANNNNAAN 8-mers	0.0264 % of ANNNNAAN 8-mers
ATCGTAAC	0.0236 % of ANNNNAAN 8-mers	0.0288 % of ANNNNAAN 8-mers	0.0238 % of ANNNNAAN 8-mers	0.0322 % of ANNNNAAN 8-mers
AGTACAAA	0.0336 % of ANNNNAAN 8-mers	0.0328 % of ANNNNAAN 8-mers	0.0375 % of ANNNNAAN 8-mers	0.0446 % of ANNNNAAN 8-mers
ATGGAAAG	0.148 % of ANNNNAAN 8-mers	0.112 % of ANNNNAAN 8-mers	0.199 % of ANNNNAAN 8-mers	0.129 % of ANNNNAAN 8-mers
AGAATAAG	0.0686 % of ANNNNAAN 8-mers	0.101 % of ANNNNAAN 8-mers	0.0527 % of ANNNNAAN 8-mers	0.0702 % of ANNNNAAN 8-mers
AGGACAAG	0.0263 % of ANNNNAAN 8-mers	0.0293 % of ANNNNAAN 8-mers	0.0297 % of ANNNNAAN 8-mers	0.0289 % of ANNNNAAN 8-mers
ATAGGAAG	0.0576 % of ANNNNAAN 8-mers	0.0696 % of ANNNNAAN 8-mers	0.0585 % of ANNNNAAN 8-mers	0.0561 % of ANNNNAAN 8-mers
AGACAAAC	0.0313 % of ANNNNAAN 8-mers	0.0265 % of ANNNNAAN 8-mers	0.0414 % of ANNNNAAN 8-mers	0.0322 % of ANNNNAAN 8-mers
ATACTAAG	0.045 % of ANNNNAAN 8-mers	0.0518 % of ANNNNAAN 8-mers	0.0441 % of ANNNNAAN 8-mers	0.0438 % of ANNNNAAN 8-mers
ATAGTAAG	0.0633 % of ANNNNAAN 8-mers	0.0806 % of ANNNNAAN 8-mers	0.0656 % of ANNNNAAN 8-mers	0.0619 % of ANNNNAAN 8-mers
AAAGTAAC	0.0439 % of ANNNNAAN 8-mers	0.0437 % of ANNNNAAN 8-mers	0.0605 % of ANNNNAAN 8-mers	0.0537 % of ANNNNAAN 8-mers
AACACAAC	0.016 % of ANNNNAAN 8-mers	0.019 % of ANNNNAAN 8-mers	0.014 % of ANNNNAAN 8-mers	0.0272 % of ANNNNAAN 8-mers
AAACTAAT	0.104 % of ANNNNAAN 8-mers	0.129 % of ANNNNAAN 8-mers	0.0808 % of ANNNNAAN 8-mers	0.0925 % of ANNNNAAN 8-mers
ATTTTAAT	0.672 % of ANNNNAAN 8-mers	0.679 % of ANNNNAAN 8-mers	0.258 % of ANNNNAAN 8-mers	0.221 % of ANNNNAAN 8-mers
AGTAAAAG	0.061 % of ANNNNAAN 8-mers	0.0662 % of ANNNNAAN 8-mers	0.0913 % of ANNNNAAN 8-mers	0.0578 % of ANNNNAAN 8-mers
AATCAAAG	0.0854 % of ANNNNAAN 8-mers	0.0857 % of ANNNNAAN 8-mers	0.122 % of ANNNNAAN 8-mers	0.0916 % of ANNNNAAN 8-mers
AGTATAAT	0.192 % of ANNNNAAN 8-mers	0.289 % of ANNNNAAN 8-mers	0.0866 % of ANNNNAAN 8-mers	0.121 % of ANNNNAAN 8-mers
AAAATAAC	0.0782 % of ANNNNAAN 8-mers	0.0696 % of ANNNNAAN 8-mers	0.0816 % of ANNNNAAN 8-mers	0.0735 % of ANNNNAAN 8-mers
AGAACAAG	0.0221 % of ANNNNAAN 8-mers	0.0334 % of ANNNNAAN 8-mers	0.0219 % of ANNNNAAN 8-mers	0.0231 % of ANNNNAAN 8-mers
ATAGAAAG	0.0461 % of ANNNNAAN 8-mers	0.0598 % of ANNNNAAN 8-mers	0.0546 % of ANNNNAAN 8-mers	0.0487 % of ANNNNAAN 8-mers
ACCACAAC	0.0107 % of ANNNNAAN 8-mers	0.0132 % of ANNNNAAN 8-mers	–	–
AGAGAAAA	0.0702 % of ANNNNAAN 8-mers	0.065 % of ANNNNAAN 8-mers	0.0574 % of ANNNNAAN 8-mers	0.0504 % of ANNNNAAN 8-mers
ACCCTAAC	0.0107 % of ANNNNAAN 8-mers	0.0121 % of ANNNNAAN 8-mers	–	0.0157 % of ANNNNAAN 8-mers
